Data as given in the supplement of paper PMC10981050.
Several values for one entry are separate records, joined by “and”; a condition that tells them apart may be missing. Equal values may be shown once. Where a name gives a salt, the structure may show the parent alone.

System: K562
Experiment: cell viability relative to vehicle control; higher = less cytotoxic
Details: 10 µM; SRSF2 genotype: SRSF2 P95H/wt
In short: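 Four leukaemia lines, as CRISPR-edited mutant clones and isogenic wild-type clones, were tested against Selleck bioactive, kinase and epigenetic probe libraries after removal of identity-inconsistent compounds. Cells were exposed to a single 10 µM dose for 48 h, and CellTiter-Glo luminescence was then read. Viability was calculated relative to the on-plate vehicle control.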

**Q.** For `Cc1ccc2nc(NC(=O)CSc3nc4c(c(=O)n3-c3ccccc3)SCC4)sc2c1`, which cell viability is on record?
**A.** 91.8% and 99.4%

**Q.** How did the cell viability turn out when `COC(=O)C1=C(C)NC(C)=C(C(=O)OCCN(C)Cc2ccccc2)C1c1cccc([N+](=O)[O-])c1` (stereo not given) [Nicardipine HCl] was run?
**A.** 79.8% and 89.1%

**Q.** Which cell viability does the source give for `O=C(O)c1cccnc1Nc1cccc(C(F)(F)F)c1` [Niflumic acid] here?
**A.** 97.2% and 100%

**Q.** With `Cc1cc(Nc2cc(N3CCN(C)CC3)nc(/C=C/c3ccccc3)n2)n[nH]1` [ENMD-2076 L-(+)-Tartaric acid] as the compound, how does the cell viability read?
**A.** 22.5% and 29.7%

**Q.** How did the cell viability turn out when `CC(C)[C@H]1CC[C@H](C(=O)N[C@H](Cc2ccccc2)C(=O)O)CC1` [Nateglinide (Starlix)] was run?
**A.** 103% and 101%

**Q.** How did the cell viability turn out when `O=C1C[C@@H](c2ccc(O)cc2)Oc2cc(O)cc(O)c21` [Naringenin] was run?
**A.** 99.2% and 105%

**Q.** How did the cell viability turn out when `C=CC(=O)N1CCC[C@@H](n2nc(-c3ccc(Oc4ccccc4)cc3)c3c(N)ncnc32)C1` was run?
**A.** 35.9% and 57.5%

**Q.** With `CC(=O)OC(CC(C)C1=C2CC(O)C3C4(C)CCC(=O)C(C)(C)C4CCC3(C)C2(C)CC1)C1OC1(C)C` (stereo not given) [Alisol B Acetate] as the compound, how does the cell viability read?
**A.** 81.3% and 84.2%

**Q.** `CC(=O)Nc1cccc2c1c(Sc1ccc(Cl)cc1)c(C)n2CC(=O)O` was tested. Which cell viability did it give?
**A.** 108% and 110%

**Q.** With `Cc1cc(NS(=O)(=O)c2ccc(N)cc2)no1` [Sulfamethoxazole sodium] as the compound, how does the cell viability read?
**A.** 107% and 94.7%

**Q.** Which cell viability does the source give for `C[C@@H]1O[C@@H](O[C@H]2[C@H](Oc3cc(O)c4c(c3)O[C@H](c3ccc(O)cc3)CC4=O)O[C@H](CO)[C@@H](O)[C@@H]2O)[C@H](O)[C@H](O)[C@H]1O` [Naringin (Naringoside)] here?
**A.** 101% and 119%

**Q.** For `C[C@]12CC[C@H](O)CC1=CC[C@@H]1[C@@H]2CC[C@]2(C)C(n3cnc4ccccc43)=CC[C@@H]12` [Galeterone (TOK-001)], which cell viability is on record?
**A.** 83% and 93.4%

**Q.** `COc1cc(C(=O)N(CCCc2ccccc2)Cc2ccc(CC(=O)O)cc2)cc(OC)c1C` was tested. Which cell viability did it give?
**A.** 95.6% and 98%

**Q.** With `Oc1ccc(OC2CCCCO2)cc1` (stereo not given) [Deoxyarbutin] as the compound, how does the cell viability read?
**A.** 104% and 99.3%

**Q.** Which cell viability does the source give for `NS(=O)(=O)c1ccccc1` [Benzenesulfonamide] here?
**A.** 100% and 106%

**Q.** Which cell viability does the source give for `COc1ccc([C@@H]2CC(=O)c3c(O)cc(O[C@@H]4O[C@H](CO)[C@@H](O)[C@H](O)[C@H]4O[C@@H]4O[C@@H](C)[C@H](O)[C@@H](O)[C@H]4O)cc3O2)cc1` [Poncirin] here?
**A.** 99.7% and 97.1%

**Q.** For `CC(=O)Oc1cc(C(F)(F)F)ccc1C(=O)O` [Triflusal], which cell viability is on record?
**A.** 101% and 90.6%

**Q.** How did the cell viability turn out when `OC1OC[C@@H](O)[C@@H](O)[C@@H]1O` (stereo partly drawn) [D(-)-Arabinose] was run?
**A.** 111% and 100%

**Q.** `CC[C@@H]([C@H](C)O)n1ncn(-c2ccc(N3CCN(c4ccc(OC[C@@H]5CO[C@@](Cn6cncn6)(c6ccc(F)cc6F)C5)cc4)CC3)cc2)c1=O` [Posaconazole] was tested. Which cell viability did it give?
**A.** 55.7% and 75.6%

**Q.** How did the cell viability turn out when `Nc1nc(-c2nn(Cc3ccccc3F)c3ncccc23)ncc1C1CC1` was run?
**A.** 110% and 114%

**Q.** With `COc1cc2c(cc1OC)[C@@H](Cc1ccc(O)c(Oc3cc4c(cc3OC)CCN(C)[C@@H]4Cc3ccc(O)cc3)c1)N(C)CC2` [Liensinine] as the compound, how does the cell viability read?
**A.** 86.6% and 83%

**Q.** Which cell viability does the source give for `NC(=O)c1cnccn1` [Pyrazinamide (Pyrazinoic acid amide)] here?
**A.** 107% and 105%

**Q.** For `CC(C)(C)NS(=O)(=O)c1cncc(-c2cc(F)c3nc(N)nn3c2)c1`, which cell viability is on record?
**A.** 100% and 102%

**Q.** With `CC(=O)O[C@@H]1C[C@@]23C[C@@]24CC[C@H](O[C@@H]2OC[C@@H](O)[C@H](O)[C@H]2O)C(C)(C)[C@@H]4CC=C3[C@]2(C)C[C@@H]3OC4(C[C@@H](C)[C@@H]3[C@@]12C)OC(O)C1(C)OC41` (stereo not given in full) [Cimicifugoside] as the compound, how does the cell viability read?
**A.** 110% and 103%

**Q.** Which cell viability does the source give for `O=C(O)c1ccc(CN2CCC(CN[C@@H]3C[C@H]3c3ccccc3)CC2)cc1` here?
**A.** 98.9% and 101%

**Q.** Which cell viability does the source give for `CN1C(N)=N[C@](C)(c2cc(NC(=O)c3ccc(F)cn3)ccc2F)CS1(=O)=O` [Verubecestat (MK-8931)] here?
**A.** 92.7% and 98.7%

**Q.** For `O=C[C@H](O)[C@@H](O)[C@H](O)CO` [Xylose], which cell viability is on record?
**A.** 95% and 93.8%

**Q.** With `COc1ccc(CCNCC(O)COc2cccc(C)c2)cc1OC` (stereo not given) [Bevantolol hydrochloride] as the compound, how does the cell viability read?
**A.** 92.7% and 89.9%

**Q.** How did the cell viability turn out when `C/C=C1\[C@H]2C=C(C)C[C@]1(N)c1ccc(=O)[nH]c1C2` [(-)-Huperzine A (HupA)] was run?
**A.** 105% and 103%

**Q.** Which cell viability does the source give for `COC(=O)CCC(C)C1CCC2C3C(O)CC4CC(O)CCC4(C)C3CC(O)C12C` (stereo not given) [Methyl Cholate] here?
**A.** 97.3% and 98.1%

**Q.** With `Cc1cccc(C)c1NC(=O)c1cc(S(N)(=O)=O)c(Cl)cc1O` [Xipamide] as the compound, how does the cell viability read?
**A.** 101% and 94.8%

**Q.** Which cell viability does the source give for `Cn1nnc2c(C(N)=O)ncn2c1=O` [Temozolomide] here?
**A.** 99.9% and 108%

**Q.** With `COc1ccc(Oc2cc(NCCC(F)(F)F)c3ncc(-c4ccc(C(=O)NC5CC5)c(C)c4)n3n2)c(F)c1F` as the compound, how does the cell viability read?
**A.** 103% and 102%

**Q.** `NC(=O)Cc1c[nH]c2ccccc12` [Indole-3-acetamide] was tested. Which cell viability did it give?
**A.** 97.9% and 97.4%

**Q.** `COc1ccc(CC(=O)O)cc1OC` [Homoveratrumic acid] was tested. Which cell viability did it give?
**A.** 92% and 79.3%

**Q.** With `COc1ccc2c(c1O)-c1c(O)c(OC)cc3c1[C@H](C2)[N+](C)(C)CC3` [Magnoflorinechloride] as the compound, how does the cell viability read?
**A.** 99.2% and 99.7%

**Q.** `CC(c1cc2ccccc2s1)N(O)C(N)=O` (stereo not given) [Zileuton] was tested. Which cell viability did it give?
**A.** 101% and 96.3%

**Q.** Which cell viability does the source give for `Cc1c(C(=O)N2CCOc3ccc(-c4ccc(N)nc4)cc3C2)ccc(S(C)(=O)=O)c1F` here?
**A.** 84.6% and 89.8%

**Q.** Which cell viability does the source give for `CC(C)(Oc1ccc(Cl)cc1)C(=O)OCCOC(=O)c1cccnc1` [Etofibrate] here?
**A.** 96% and 91.7%

**Q.** With `COc1cc(-c2oc3cc(O)cc(O)c3c(=O)c2OC2OC(COC3OC(C)C(O)C(O)C3O)C(O)C(O)C2OC2OC(C)C(O)C(O)C2O)ccc1O` (stereo not given) [Typhaneoside] as the compound, how does the cell viability read?
**A.** 103%
